This note sets out measurements from PubChem BioAssay (Tox21).

Unmarked numbers belong to inactive results. Results filed as inconclusive are left out. The source made the active and inactive calls. Unless noted, calls follow the shape of the dose curve; as a rule, active = well fitted curve in the direction sought with a large enough effect in the repeat runs; inconclusive = weak or mixed curves; inactive = no such curve, though single readings can be large; an effect the other way counts as inactive or inconclusive.

In test [1] the target is Thyrotropin receptor (Homo sapiens) (UniProt P16473). The test can be described thus: qHTS assay to identify small molecule agonists of the thyroid stimulating hormone receptor (TSHR) signaling pathway (AID 1224843; calls by dose curve; also: nearly all actives have a fitted effect of over 45% in size). The gist of the method: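 TSHR-expressing HEK293 cells (800 per well) were exposed to compounds for 30 min at room temperature. cAMP was then detected by HTRF competition with cAMP-d2 and anti-cAMP cryptate, read after 1 h at room temperature. Fifteen concentrations, triplicate.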
A general note: In qHTS, concentration-response curves come from the screen itself.

Test [2] can be described thus: qHTS assay to identify small molecule agonists of the hypoxia (HIF-1) signaling pathway - cell viability counter screen (AID 1224844; calls by dose curve; also: nearly all actives have a fitted effect of over 50% in size; also: potency is read from the fitted curve at half-maximal effect). In a few lines:
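Cells (HRE-bla ME-180, 2,000 per well) sat 5 hrs at 37C, got compound for 17 hrs, were read for CCF4-AM FRET, and were finally lysed with CellTiter-Glo for a 30 min room-temperature luminescence read.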

The nature of test [3]: qHTS assay to identify small molecule agonists of H2AX (AID 1224845; active = well fitted activation curve with a large enough effect in the signal ratio in the repeat runs, not every such curve was filed as active; the % refers to the signal ratio). The gist of the method:
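Wild-type CHO-K1 cells plated overnight, then exposed 3 hr at 37C to compounds at 15 concentrations (0.76% DMSO). Lysed, then HTRF anti-pH2AX(S139)-cryptate/anti-H2AX-d2 detection after 24 hr at room temperature; emissions 665 and 620 nm.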

A short description of test [4]: qHTS assay to identify small molecule agonists of the hypoxia (HIF-1) signaling pathway (AID 1224846; active = well fitted activation curve with a large enough effect in the signal ratio in the repeat runs, not every such curve was filed as active; the % refers to the signal ratio). In a few lines:
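A low-serum medium (0.5% dialyzed FBS) holding 2,000 HRE-bla ME-180 cells per well is preincubated for 5 hrs, dosed with compounds by pintool, and kept a further 17 hrs at 37C, 5% CO2 before CCF4-AM FRET detection of beta-lactamase.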

The nature of test [5]: qHTS RealTime-Glo MT Cell Viability Assay in HepG2 cells - 24 hour (AID 1224867). Also: nearly all actives have a fitted effect of over 50% in size. The gist of the method:
(§1)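 Luminescence read-out: viable HepG2 cells reduce a prosubstrate to a NanoLuc substrate, giving a signal proportional to live cell number. Reads taken at 0, 8, 16, 24, 32 and 40 h of compound exposure at 37 C.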

Test [6] can be described thus: qHTS RealTime-Glo MT Cell Viability Assay in HEK293 cells - 32 hour (AID 1224868). Also: nearly all actives have a fitted effect of over 50% in size. Also: potency is read from the fitted curve at half-maximal effect. In a few lines:
(§2)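 Nonlytic real-time viability readout: viable cells convert prosubstrate to NanoLuc substrate, giving luminescence proportional to live cell number. HEK293, 600 cells/well, compound added after 5 h, continuous culture at 37 C.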

The nature of test [7]: A CellTox Green Cytotoxicity Assay to monitor cytotoxicity in HEK293 cells - 0 hour (AID 1224869). Also: nearly all actives have a fitted effect of over 50% in size. The gist of the method:
(§3)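 Fluorescence intensity, read at 0, 8, 16, 24, 32 and 40 h of compound treatment, reflected dye binding to DNA of dead HEK293 cells; compounds (23 nL, DMSO) were added 5 h after plating cells with reagent.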

Test [8] can be described thus: qHTS RealTime-Glo MT Cell Viability Assay in HepG2 cells - 40 hour (AID 1224870). Also: nearly all actives have a fitted effect of over 50% in size. In a few lines: (§4)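 HepG2 cells mixed with RealTime-Glo MT reagents (NanoLuc plus cell-permeant prosubstrate) were seeded at 600 cells/well, incubated 5 h at 37 C/5% CO2, then pinned with compounds in DMSO; nonlytic luminescence tracked viability during 40 h treatment.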
A short description of test [9]: A CellTox Green Cytotoxicity Assay to monitor cytotoxicity in HEK293 cells - 40 hour (AID 1224871). Also: nearly all actives have a fitted effect of over 45% in size. The gist of the method: as §3
A short description of test [10]: qHTS RealTime-Glo MT Cell Viability Assay in HEK293 cells - 16 hour (AID 1224872). Also: nearly all actives have a fitted effect of over 50% in size. Also: potency is read from the fitted curve at half-maximal effect. In a few lines:
as §2

The nature of test [11]: qHTS RealTime-Glo MT Cell Viability Assay in HEK293 cells - 40 hour (AID 1224874). Also: nearly all actives have a fitted effect of over 50% in size. Also: potency is read from the fitted curve at half-maximal effect. The following applies: RealTime-Glo luminescence; max response: stronger effect = lower value. The gist of the method: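 Viable HEK293 cells reduce a cell-permeant prosubstrate; the product diffuses out and is consumed by NanoLuc in the medium to give light. Compounds went in after a 5 h incubation and plates were read over the treatment course.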

Test [12] is described as follows: A CellTox Green Cytotoxicity Assay to monitor cytotoxicity in HEK293 cells - 24 hour (AID 1224875). Also: nearly all actives have a fitted effect of over 45% in size. The gist of the method: as §3
Test [13] can be described thus: A CellTox Green Cytotoxicity Assay to monitor cytotoxicity in HepG2 cells - 16 hour (AID 1224876). Also: nearly all actives have a fitted effect of over 45% in size. In a few lines: (§5)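 Using 1536-well format, dye-containing HepG2 suspension was seeded, allowed 5 h at 37 C/5% CO2, dosed by pintool with compounds, positive and negative controls, and imaged for fluorescence across 40 h.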
The nature of test [14]: qHTS RealTime-Glo MT Cell Viability Assay in HepG2 cells - 32 hour (AID 1224877). Also: nearly all actives have a fitted effect of over 55% in size. The gist of the method:
as §1

Test [15] in a line: A CellTox Green Cytotoxicity Assay to monitor cytotoxicity in HepG2 cells - 24 hour (AID 1224878). Also: nearly all actives have a fitted effect of over 45% in size. Also: potency is read from the fitted curve at half-maximal effect. The gist of the method:
as §5

Test [16] is described as follows: A CellTox Green Cytotoxicity Assay to monitor cytotoxicity in HepG2 cells - 40 hour (AID 1224879). Also: nearly all actives have a fitted effect of over 40% in size. Also: potency is read from the fitted curve at half-maximal effect. In a few lines: as §5
Test [17] is described as follows: qHTS assay to identify small molecule agonists of H2AX - cell viability counter screen (AID 1224847; calls by dose curve; also: top concentration of the series differs between compounds; nearly all actives have a fitted effect of over 30% in size). In a few lines: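 CHO-K1 cells plated overnight at 37C, then exposed 3 h at 37C to compounds at 15 concentrations (0.76% DMSO final). Viability by CellTiter-Glo luminescence after 30 min at room temperature.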
Test [18] in a line: qHTS RealTime-Glo MT Cell Viability Assay in HepG2 cells - 8 hour (AID 1224873). Also: nearly all actives have a fitted effect of over 55% in size. In a few lines:
as §4

Test [19] in a line: qHTS assay to identify small molecule antagonists of the estrogen related receptor (ERR) signaling pathway from Tox21 library (AID 1224848). Also: nearly all actives have a fitted effect of over 50% in size. The gist of the method: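 Cells: ERR line, 2,000/well; 6 h preincubation 37 C/5% CO2. Cpd in DMSO via pin tool; 18 h, 37 C. ONE-Glo, 30 min RT, luminescence.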
Test [20] can be described thus: qHTS assay to identify small molecule agonists of the estrogen related receptor (ERR) signaling pathway from Tox21 library (AID 1224849; calls by dose curve; also: nearly all actives have a fitted effect of over 15% in size). The following applies: ERR reporter cell line, ONE-Glo luciferase, 18 h; at 92.4 µM (top of the series) unless noted. The gist of the method:
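Screening used an NTP-provided ERR luciferase cell line. Compounds in DMSO were added 6 h after seeding and left 18 h at 37 C before a 30 min ONE-Glo step and luminescence reading.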
% is scaled to controls: 0 for no effect and ±100 for the full control effect.

Chain of Thyrotropin receptor (Homo sapiens) (P16473 whole entry, looked up): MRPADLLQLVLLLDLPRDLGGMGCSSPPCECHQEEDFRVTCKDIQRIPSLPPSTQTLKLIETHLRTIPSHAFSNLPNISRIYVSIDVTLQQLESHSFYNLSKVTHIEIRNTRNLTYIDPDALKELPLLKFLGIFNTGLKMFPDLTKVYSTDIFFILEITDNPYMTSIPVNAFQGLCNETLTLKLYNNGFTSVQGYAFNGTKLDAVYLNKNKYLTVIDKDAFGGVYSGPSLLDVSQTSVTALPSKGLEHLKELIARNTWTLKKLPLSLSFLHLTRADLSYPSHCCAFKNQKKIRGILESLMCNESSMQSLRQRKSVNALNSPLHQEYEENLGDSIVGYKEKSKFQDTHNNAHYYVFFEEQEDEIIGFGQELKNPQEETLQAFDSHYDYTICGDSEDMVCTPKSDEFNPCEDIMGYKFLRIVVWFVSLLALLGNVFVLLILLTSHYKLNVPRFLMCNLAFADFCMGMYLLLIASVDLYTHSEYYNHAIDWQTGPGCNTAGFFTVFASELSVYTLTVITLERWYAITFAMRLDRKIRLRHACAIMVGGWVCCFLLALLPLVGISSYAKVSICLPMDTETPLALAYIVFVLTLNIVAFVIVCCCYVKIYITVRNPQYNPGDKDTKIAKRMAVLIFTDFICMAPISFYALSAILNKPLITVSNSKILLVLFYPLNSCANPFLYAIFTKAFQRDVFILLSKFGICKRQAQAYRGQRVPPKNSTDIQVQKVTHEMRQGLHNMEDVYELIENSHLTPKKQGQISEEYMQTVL

Consider `CCn1nc(C)c2c1C(=O)NCC(c1ccc(O)cc1)=N2`, for which the Potency entry in [1], in test [2], in test [3], in test [5], in [6] and in test [7] was “inactive” in each case. For the same molecule, the Potency entry in test [8], in test [9], in test [10], in test [12], in [13] and in test [14] was “inactive” each time. In addition, the Potency entry in [15] and in test [16] was “inactive” in each case. In addition, the result in test [4] was inactive. Moreover, the max response in test [11] is 0.626%.
As for `CCOC(=N)CC(=O)OCC`, the Potency entry in test [1], in [3], in test [17], in [5], in test [6] and in test [7] was “inactive” each time. For the same molecule, the Potency result in test [8], in test [9], in test [10], in [18], in [12] and in [13] was “inactive” each time. Also, the Potency entry in test [14], in [15] and in test [16] was “inactive” in each case. Besides, the Potency in test [2] is 19.5 µM (active). Also, the max response in test [11] was -25%.
On to `OCCSc1ccccc1`, for which the Potency result in test [1], in test [3], in [17], in [5], in [8] and in [9] was “inactive” each time. The Potency result in test [10], in test [18], in test [12], in test [13], in test [14] and in test [15] was “inactive” in each case. In test [16], the Potency result is “inactive”. Moreover, the Potency in test [2] is 21.9 µM (active). Moreover, the max response in [11] was -28.1%.
Regarding `O=C(CCCN1CCC(O)(c2ccc(Br)cc2)CC1)c1ccc(F)cc1`, the Potency entry in test [1], in test [2], in [3], in test [17], in [7] and in test [9] was “inactive” in each case. Besides, in test [12], the Potency entry was “inactive”. In addition, the Potency was 9.52 µM (active) in test [6]; 9.52 µM (active) in test [10]; 10.7 µM (active) in test [11]; 23.9 µM (active) in [15]; 23.9 µM (active) in test [16].
Take `C[Si]1(C)O[Si](C)(C)O[Si](C)(C)O1`: the Potency entry in test [1], in test [2], in [17], in test [19], in test [5] and in test [6] was “inactive” in each case. Also, the Potency entry in test [7], in test [8], in test [9], in test [10], in test [18] and in [12] was “inactive” throughout. Further, the Potency entry in test [13], in [14], in test [15] and in test [16] was “inactive” each time. Further, the molecule was classed as inactive in test [4]. Further, the activity change, positive = activation in test [20] is -9.67%. For the same molecule, in test [11], the max response was 0.932%.
Turning to `Cc1nc2ccccc2s1`, the Potency entry in test [1], in test [2], in test [17], in test [19], in test [5] and in test [7] was “inactive” in each case. Moreover, the Potency result in test [8], in test [9], in [10], in test [18], in [13] and in test [14] was “inactive” each time. The Potency result in test [15] and in [16] was “inactive” in each case. Moreover, the result in test [4] was inactive. Also, the activity change, positive = activation in test [20] was 1.14%. Besides, the max response in test [11] was 2.93%.
Turning to `OC(CCCN1CCCCC1)(c1ccccc1)c1ccccc1`, the Potency result in [1], in test [2], in test [3], in test [17], in [19] and in test [5] was “inactive” throughout. In addition, the Potency result in test [7], in test [8], in test [9], in test [10], in test [18] and in [12] was “inactive” in each case. Also, the Potency entry in test [13], in test [14] and in test [15] was “inactive” in each case. For the same molecule, in [20], the activity change, positive = activation is 2.99% [at 42.5 µM]. Further, in test [11], the max response is 0.842%.
